Laboratory results reported in PubChem BioAssay.
Results with a measured potency or affinity are listed apart. Results filed as inconclusive are left out. Calls of active or inactive are those of the source. Unless noted, the rule behind the calls is not given here.

How the values were obtained:
[1] = cytotoxicity in PAX8-dependent RMG-1 cells, dose response, cell-based, cherry-pick (AID 687029;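 active = signal drop whose fitted half-maximal concentration is at most twice the top valid dose, in every test run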;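 note: cells exposed to compound for 96 hours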)
[2] = cytotoxicity in IOSE-T80 ovarian epithelial cells, dose response, selectivity assay for PAX8 inhibitor project, cell-based, cherry-pick (AID 687032;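 active = fitted half-maximal concentration for viability loss no higher than twice the top valid dose, in every repeat run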;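 note: cells exposed to compound for 96 h before reading; 0% = neutral control wells and -100% = 2 µM mitoxantrone kill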)
[3] = inhibitors of CMV-promoter luciferase reporter, dose response, counter-screen for Pax8 inhibitor project, cell-based, HEK293, luminescence, dry powder (AID 743020;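 active = signal-lowering compounds whose fitted half-maximal concentration is at or below twice the top tested dose in every run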;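 note: HEK293 cells stably expressing the CMV luciferase reporter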)
[4] = non-specific cell cytotoxicity, dose response, cytotoxicity control for PAX8 inhibitor project, plate reader, dry powder samples (AID 743021)
[5] = IGROV1 ovarian cancer cell cytotoxicity, dose response, PAX8 inhibitor project, plate reader, dry powder samples (AID 743043);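 note: more negative means fewer viable cells or more cytotoxicity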
[6] = NIH:OVCAR-3 ovarian cancer cell cytotoxicity, dose response, PAX8 inhibitor project, plate reader, dry powder samples (AID 743044); conditions: max activity: at 35 µM, active compounds read low unless noted
[7] = IOSE-T80 ovarian epithelial cell cytotoxicity, dose response, cytotoxicity control for PAX8 inhibitor project, plate reader, dry powder samples (AID 743045);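 note: 0% = neutral control median and -100% = positive control median; more negative values mean more cell killing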
[8] = A2780 ovarian cancer cell cytotoxicity, dose response, cytotoxicity control, plate reader, dry powder samples (AID 743046);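 note: 0% = neutral control wells and -100% = cytotoxic reference compound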
[9] = cytotoxicity in OVCAR8 ovarian cancer cells, dose response, PAX8 project, cell-based, plate reader, dry powder samples (AID 743197)

C[C@H](CO)N1C[C@H](C)[C@H](CN(C)Cc2ccc(C(F)(F)F)cc2)OCCCC[C@H](C)Oc2ccc(NC(=O)c3ccccc3)cc2C1=O
inactive: outcome [1] | outcome [2] | outcome [3] | outcome [4] | outcome [5] | max activity [6] -59.7% | outcome [7] | outcome [8]

CCCN1[C@H](C(=O)N2CCOCC2)[C@@H](CO)[C@@H]2Cn3c(ccc(/C=C/c4ccccc4)c3=O)[C@@H]21
inactive: outcome [1] | outcome [2] | outcome [3] | outcome [4] | outcome [5] | max activity [6] -10.3% [at 0.5 µM, active compounds read low] | outcome [7] | outcome [8]

C[C@H](CO)N1C[C@H](C)[C@H](CN(C)Cc2ccc(C(F)(F)F)cc2)Oc2ccc(NS(=O)(=O)c3ccc(F)cc3)cc2CC1=O
inactive: outcome [1] | outcome [2] | outcome [3] | outcome [4] | outcome [5] | max activity [6] 12.3% [at 16 µM, active compounds read low] | outcome [7] | outcome [8]

C[C@@H]1CCCCO[C@@H](CN(C)Cc2ccncc2)[C@H](C)CN([C@H](C)CO)C(=O)c2cc(NC(=O)Nc3ccc(C(F)(F)F)cc3)ccc2O1
inactive: outcome [1] | outcome [2] | outcome [3] | outcome [4] | outcome [5] | max activity [6] 17.2% [at 4.2 µM, active compounds read low] | outcome [7] | outcome [8]

C[C@H]1CN([C@@H](C)CO)C(=O)c2c(c3ccccc3n2C)-c2ccccc2CO[C@H]1CN(C)S(=O)(=O)c1ccc(C(F)(F)F)cc1
inactive: outcome [1] | outcome [2] | outcome [3] | outcome [4] | outcome [5] | max activity [6] -24.4% | outcome [7] | outcome [8]

C[C@H](O)C#Cc1ccc2c(c1)O[C@H](CN(C)Cc1ccc(-c3ccccc3)cc1)[C@H](C)CN([C@@H](C)CO)S2(=O)=O
inactive: outcome [1] | outcome [2] | outcome [3] | outcome [4] | outcome [5] | max activity [6] 54.2% [at 0.5 µM, active compounds read low] | outcome [7] | outcome [8]

COc1ccc(CN(C)C[C@@H]2OCCCC[C@H](C)Oc3ccc(NC(=O)Nc4cccc5ccccc45)cc3C(=O)N([C@H](C)CO)C[C@H]2C)cc1
inactive: outcome [1] | outcome [2] | outcome [3] | outcome [4] | outcome [5] | max activity [6] -16.9% | outcome [7] | outcome [8]

Cc1ccc(S(=O)(=O)Nc2ccc3c(c2)C(=O)N([C@@H](C)CO)C[C@H](C)[C@@H](CN(C)Cc2ccc(Cl)c(Cl)c2)OCCCC[C@@H](C)O3)cc1
inactive: outcome [1] | outcome [2] | outcome [3] | outcome [4] | outcome [5] | max activity [6] -5.1% [at 16 µM, active compounds read low] | outcome [7] | outcome [8]

CNC[C@@H]1Oc2cc(C#CC3CCCCC3)ccc2S(=O)(=O)N([C@@H](C)CO)C[C@@H]1C
inactive: outcome [1] | outcome [2] | outcome [3] | outcome [4] | outcome [5] | max activity [6] 17.9% [at 0.26 µM, active compounds read low] | outcome [7] | outcome [8] | outcome [9]

COc1ccc(S(=O)(=O)Nc2ccc3c(c2)CC(=O)N([C@@H](C)CO)C[C@@H](C)[C@H](CN(C)Cc2ccc(-c4ccccc4)cc2)O3)cc1
inactive: outcome [1] | outcome [2] | outcome [3] | outcome [4] | outcome [5] | max activity [6] 35.7% [at 1 µM, active compounds read low] | outcome [7] | outcome [8] | outcome [9]

C[C@@H]1CCCCO[C@H](CN(C)C(=O)NC2CCCCC2)[C@@H](C)CN([C@@H](C)CO)C(=O)c2cc(NC(=O)Nc3ccc(C(F)(F)F)cc3)ccc2O1
inactive: outcome [1] | outcome [2] | outcome [3] | outcome [4] | outcome [5] | max activity [6] 18.6% [at 2.1 µM, active compounds read low] | outcome [7] | outcome [8] | outcome [9]

C[C@@H]1CN([C@H](C)CO)C(=O)c2cc(NC(=O)Nc3ccc(F)cc3)ccc2O[C@@H](C)CCCCO[C@H]1CN(C)Cc1ccc(Cl)c(Cl)c1
inactive: outcome [1] | outcome [2] | outcome [3] | outcome [4] | outcome [5] | max activity [6] 26% | outcome [7] | outcome [8] | outcome [9]

C[C@@H]1CCCCO[C@@H](CN(C)Cc2ccc(C(F)(F)F)cc2)[C@H](C)CN([C@H](C)CO)C(=O)c2cc(NC(=O)Cc3ccccc3)ccc2O1
inactive: outcome [1] | outcome [2] | outcome [3] | outcome [4] | outcome [5] | max activity [6] -36.2% | outcome [7] | outcome [8] | outcome [9]

CCCC(=O)Nc1ccc2c(c1)C(=O)N(C)C[C@@H](OC)[C@H](C)CN(Cc1ccc(-c3ccccn3)cc1)[C@H](C)CO2
inactive: outcome [1] | outcome [2] | outcome [3] | outcome [4] | outcome [5] | max activity [6] 8.7% [at 0.5 µM, active compounds read low] | outcome [7] | outcome [8] | outcome [9]

O=C(C[C@H]1C[C@@H]2c3cc(NS(=O)(=O)c4ccc(F)cc4)ccc3O[C@@H]2[C@@H](CO)O1)NCc1ccc(-c2ccccc2)cc1
inactive: outcome [1] | outcome [2] | outcome [3] | outcome [4] | outcome [5] | max activity [6] -28.3% | outcome [7] | outcome [8]

C[C@@H]1CCCCO[C@@H](CN(C)C(=O)Nc2ccccc2)[C@H](C)CN([C@H](C)CO)C(=O)c2cc(NC(=O)Nc3ccc(C(F)(F)F)cc3)ccc2O1
inactive: outcome [1] | outcome [2] | activity change, negative = inhibition [3] 5.92% [at 8 µM] | outcome [4] | outcome [5] | max activity [6] 33.8% [at 16 µM, active compounds read low] | outcome [7] | outcome [8] | outcome [9]

C[C@H](CO)N1C[C@H](C)[C@H](CN(C)C(=O)NC2CCCCC2)OCCCC[C@H](C)Oc2ccc(NC(=O)Nc3ccc(C(F)(F)F)cc3)cc2C1=O
inactive: outcome [1] | outcome [2] | outcome [3] | outcome [4] | outcome [5] | max activity [6] 11.8% [at 2.1 µM, active compounds read low] | outcome [7] | outcome [8] | outcome [9]

C[C@@H]1CN([C@H](C)CO)S(=O)(=O)c2ccc(C#Cc3ccncc3)cc2O[C@H]1CN(C)C(=O)Nc1ccc2c(c1)OCO2
inactive: outcome [1] | outcome [2] | outcome [3] | outcome [4] | outcome [5] | max activity [6] -26.8% [at 16 µM, active compounds read low] | outcome [7] | outcome [8] | outcome [9]

C[C@@H]1CN([C@@H](C)CO)C(=O)Cc2cc(N(C)C)ccc2O[C@H]1CN(C)Cc1ccc(Oc2ccccc2)cc1
inactive: outcome [1] | outcome [2] | outcome [3] | outcome [4] | outcome [5] | max activity [6] -11.3% [at 4.2 µM, active compounds read low] | outcome [7] | outcome [8] | outcome [9]

C[C@H]1CN([C@@H](C)CO)C(=O)c2c(c3ccccc3n2C)-c2ccccc2CO[C@@H]1CN(C)Cc1ccc(-c2ccccc2)cc1
inactive: outcome [1] | outcome [2] | outcome [3] | outcome [4] | outcome [5] | max activity [6] 59% [at 30 µM, active compounds read low] | outcome [7] | outcome [8] | outcome [9]

O=C(Nc1cccc(F)c1)N1CCCCN2[C@@H](CO)[C@@H](c3ccc(-c4ccncc4)cc3)[C@@H]2C1
inactive: outcome [1] | outcome [2] | outcome [3] | outcome [4] | outcome [5] | max activity [6] 12.6% [at 1 µM, active compounds read low] | outcome [7] | outcome [8]

Cc1ccc(S(=O)(=O)N(C)C[C@@H]2OCCCC[C@@H](C)Oc3ccc(NS(=O)(=O)c4ccc(Cl)cc4)cc3C(=O)N([C@H](C)CO)C[C@H]2C)cc1
inactive: outcome [1] | outcome [2] | outcome [3] | outcome [4] | outcome [5] | max activity [6] -13.3% [at 4.2 µM, active compounds read low] | outcome [7] | outcome [8]

C[C@@H]1CN([C@H](C)CO)C(=O)c2cc(NC(=O)Nc3ccc(C(F)(F)F)cc3)ccc2O[C@@H](C)CCCCO[C@H]1CN(C)Cc1ccc(Cl)c(Cl)c1
inactive: outcome [1] | outcome [2] | outcome [3] | outcome [4] | outcome [5] | max activity [6] 8.01% [at 8 µM, active compounds read low] | outcome [7] | outcome [8] | outcome [9]

Cc1ccc(S(=O)(=O)Nc2cccc3c2O[C@@H](CN(C)C(=O)Nc2ccc(C(F)(F)F)cc2)[C@@H](C)CN([C@H](C)CO)C3=O)cc1
inactive: outcome [1] | outcome [2] | outcome [3] | outcome [4] | outcome [5] | max activity [6] 25% [at 2.1 µM, active compounds read low] | outcome [7] | outcome [8] | outcome [9]

C[C@@H]1CCCCO[C@H](CN(C)S(=O)(=O)c2cccs2)[C@H](C)CN([C@@H](C)CO)C(=O)c2cc(NC(=O)CCC(F)(F)F)ccc2O1
inactive: outcome [1] | outcome [2] | outcome [3] | outcome [4] | outcome [5] | max activity [6] -17.7% | outcome [7] | outcome [8] | outcome [9]

C[C@@H]1CCCCO[C@@H](CN(C)Cc2ccccc2)[C@H](C)CN([C@H](C)CO)C(=O)c2cc(NC(=O)Nc3ccc(C(F)(F)F)cc3)ccc2O1
inactive: outcome [1] | outcome [2] | outcome [3] | outcome [4] | outcome [5] | max activity [6] -20.2% [at 16 µM, active compounds read low] | outcome [7] | outcome [8]

O=C(C[C@H]1CC[C@@H]2[C@H](COC[C@@H](O)CN2Cc2ccc(F)cc2)O1)NCc1ccccc1Cl
inactive: outcome [1] | outcome [2] | outcome [3] | outcome [4] | outcome [5] | max activity [6] 64.7% | outcome [7] | outcome [8] | outcome [9]

C[C@@H]1CN([C@@H](C)CO)C(=O)c2cc(NS(=O)(=O)c3ccc(F)cc3)ccc2O[C@@H](C)CCCCO[C@H]1CN(C)Cc1ccc(C(F)(F)F)cc1
inactive: outcome [1] | outcome [2] | outcome [3] | outcome [4] | outcome [5] | max activity [6] -20.3% [at 0.26 µM, active compounds read low] | outcome [7] | outcome [8] | outcome [9]
